In the library only some 19% were active in any assay of this set; here they are far more common.
MCF10A rerep: inducers of DNA re-replication in MCF 10A breast cells. 350,000 compounds, 2.9% hits. MCF 10A DNA re-replication, Hoechst nuclear intensity, 48 h. Potency, µM (top dose mostly 46.1 µM), for inactives: top-dose activity, positive = re-replication, hits mostly activators; also: potency is read from the fitted curve at half-maximal effect; % of control where 0% means no effect; nearly all actives have a fitted effect of over 50% in size
IL-1B inflam inh: inhibitors of inflammasome signaling (IL-1 beta secretion); THP-1 LPS/ATP IL-1B secretion, AlphaLISA, 16 h; hits give low values; activity change, % at 57.5 µM; 360,000 compounds, 4.7% hits; in the data active = activity change below about -50%; inconclusive = mostly about -30% to -49%; also: % is scaled to controls: 0 for no effect and ±100 for the full control effect
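THP-1 cells pretreated 1 hr with compounds (up to 57.5 uM final), then stimulated with LPS (250 ng/mL final) plus ATP (1.25 mM final); secreted IL-1B measured by AlphaLISA after 16 hr, decreased signal indicating inhibition.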
DT40 TDP1 CPT: DT40-hTDP1 cell growth loss with CPT; chicken DT40 Tdp1-/-;hTDP1 cells + 20 nM CPT, ATP luminescence, 48 h; 420,000 compounds, 12% hits; Potency, µM (series often up to 46.2 µM), for the others: at the highest dose activity change, negative = growth inhibition, most hits filed as inhibitors; also: potency is read from the fitted curve at half-maximal effect; % is scaled to controls: 0 for no effect and ±100 for the full control effect; nearly all actives have a fitted effect of over 55% in size
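Cell growth measured by CellTiter-Glo luminescence after a minimum 48 h, 37 C compound exposure with 20 nM CPT in Tdp1-knockout DT40 cells stably expressing hTDP1, seeded 400/well; qHTS titration format.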
Chronic BCR inh: blocks chronic active B-cell receptor signaling | ABC-DLBCL IkBa-CBG/CBR reporter, luminescence ratio, 4 h | Potency, µM (top dose mostly 46.1 µM), inactives show at the highest dose activity change, negative = inhibition, hits mostly inhibitors | 340,000 compounds, 0.05% hits | AID 493014; active = well fitted inhibition curve with a large enough effect in the signal ratio, with a control signal flat, not every such curve was filed as active; inconclusive = small, poorly fitted or top-dose-only effect, or effect the other way, or a change in a side signal; the % refers to the signal ratio;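 also: potency is read from the fitted curve at half-maximal effect; plate controls were basal doxycycline-induced cells for no effect and cells given 10 µM MG132 for full effect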
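Doxycycline induced both beetle luciferases in TMD8 lymphoma cells; IKK-driven degradation limits the IkappaBalpha-fused green signal, while red luminescence normalises for cell number and nonspecific effects. Compounds tested up to 46 uM, 4 hrs.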
SW480 rereplic: DNA re-replication induction in SW480 cells; SW480 DNA re-replication, Hoechst DNA content imaging, 48 h; Potency, µM (top dose mostly 46.1 µM), without a hit: at the top dose re-replication activation, most hits filed as activators; 340,000 compounds, 1.8% hits; also: potency is read from the fitted curve at half-maximal effect; % of control where 0% means no effect; nearly all actives have a fitted effect of over 55% in size
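Treated cells incubate 48 hr (37 C, 5% CO2), are stained 40 min with Hoechst, and nuclear fluorescence is enumerated; a rise in nuclei with high DNA signal marks re-replication.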
DT40 TDP1 no CPT: qHTS for Inhibitors of human tyrosyl-DNA phosphodiesterase 1 (TDP1): qHTS in cells in absence of CPT; DT40 Tdp1-/- hTDP1 cells, no CPT, ATP luminescence, 48 h; Potency, µM (titrated, usually from 46.2 µM), for inactives: at the highest dose activity change, negative = growth inhibition, usual class: inhibitors; 420,000 compounds, 15% hits; also: potency is read from the fitted curve at half-maximal effect; % is scaled to controls: 0 for no effect and ±100 for the full control effect; nearly all actives have a fitted effect of over 55% in size
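Stably hTDP1-transfected Tdp1-null chicken DT40 cells were treated with library compounds minus camptothecin and grown for at least 48 hr at 37 °C, after which cellular ATP was quantified by luminescence.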
* hit, by the source's call; i = inactive; u = inconclusive; x = no result shown; [ ] = remark or other dose. Unless noted, calls follow the shape of the dose curve; as a rule, active = well fitted curve in the direction sought with a large enough effect; inconclusive = small, poorly fitted or top-dose-only effect, or another doubt; inactive = no such curve, though single readings can be large; an effect the other way counts as inactive or inconclusive.

SMILES | MCF10A rerep | IL-1B inflam inh | DT40 TDP1 CPT | Chronic BCR inh | SW480 rereplic | DT40 TDP1 no CPT
N#Cc1ccccc1NC(=O)Nc1ccc(Cl)cc1 | 23.2% | -11.6 | 3.9% | -19.5% | -10.5% | -8.5%
CCOc1ccc(NC(=O)Cn2c(=O)n(-c3cccc(Cl)c3)c(=O)c3c2c2cc(C)ccc2n3C)cc1 | x | x | -9.2% | x | x | 0.9%
O=C1C[C@H]2C=CCc3cccc(c32)CN1Cc1ccc(F)cc1 | x | x | u | x | x | 12.6µM*
CC1(C)CC(=O)C(C=Nc2ccc(NC3=C(C#N)C(=O)CC(C)(C)C3)cc2)=C(O)C1 | 6.2% | -1.7 | -10.3% | 0.9% | -15.8% | -38.1%
Clc1ccc2nc(COc3ccccc3)[nH]c2c1 | 3.26µM* | -22.7 | u | u | 7.31µM* | u
CCOC(=O)c1c(-c2ccccc2)csc1NC(=O)c1cc2ccccc2oc1=O | 9.3% | -3.0 | u | -9.5% | -3.6% | 16.4µM*
CC(C)C[C@H]1CN=C(Nc2ccccc2)N1CCC1CCCCC1 | 11.1% | -7.2 | u | u | u | 16.4µM*
O=C1CC2c3ccccc3CCN2C(=O)CN1Cc1ccccc1 (configuration not stated) | x | 8.2 | -9.8% | x | x | -3.3%
CN(Cc1ccc(Cl)s1)C(=O)CCl | u | -106.5* | 3.26µM* | u | u | 1.84µM*
COc1cccc(CNC(=O)C2CCCN(c3nn4cc(-c5ccc(C)cc5)nc4s3)C2)c1 (configuration not stated) | x | x | 20.6µM* | x | x | 14.6µM*
COc1cc(C)ccc1OCCSc1nc2ccc(NC(=O)c3cccs3)cc2s1 | x | x | u | x | x | 16.4µM*
O=C(NC1CC(=O)N(c2ccc3c(c2)OCCO3)C1)N1CCC(O)CC1 (configuration not stated) | 0.2% | 7.8 | 6.1% | -5.5% | -92.7% | -2.5%
COc1cc(C)c(NC(=O)COc2ccc3c(c2)CCC3)cc1OC | u | 8.2 | 23.1µM* | 0.3% | -4.9% | u
C[C@@H](CSc1ccccc1)CN1CC[C@H](NC(=O)OCc2ccccc2)CCC1=O | u | 14.8 | u | 8.0% | 4.8% | 10µM*
COc1ccc(/C=C/C(=O)OCC(=O)NCc2ccccc2)cc1OC | 23.1µM* | 0.0 | 20.6µM* | -1.9% | 15.6% | 16.4µM*
Cc1nc2ccc(NC(=O)c3cccc(C(F)(F)F)c3)cc2o1 | 0.6% | u | 23.1µM* | u | -8.0% | u
CCOC(=O)c1c(NC(=O)Cn2nnc3ccccc32)sc2c1CCC(C)C2 (configuration not stated) | 12.5% | -5.9 | 23.1µM* | u | -3.5% | 23.1µM*
Cc1cccc(N2CCN(C(=O)c3cc(=O)[nH]c4ccccc34)CC2)c1C | 6.1% | 0.0 | u | -18.1% | i[1.84 µM] | -13.6%
CCCNC(=O)C1(C)CCCN(Cc2ccc(C(=O)OCC)o2)C1 (configuration not stated) | x | 25.8 | u | x | x | u
Cn1cc(CC(=O)N2CCN(c3ccc(Cl)cc3)CC2)c2ccccc21 | -0.4% | -15.2 | u | u | 13.5% | 13µM*
Cc1ccc(CNC(=O)c2oc3ccc(S(=O)(=O)N4CCC(C)CC4)cc3c2C)cc1 | x | x | u | x | x | 16.4µM*
Cc1ccc(/C=C/C(=O)NCCc2c[nH]c3ccccc23)o1 | 1.6% | -15.1 | -4.3% | u | -1.4% | -10.7%
CCCCNC(=O)C(NC(=O)c1ccccc1)C(=O)c1ccccc1 (configuration not stated) | x | 18.8 | -1.7% | x | x | -11.1%
O=C1c2ccccc2S(=O)N1c1cccc(F)c1 (configuration not stated) | x | -27.4 | -20.0% | x | x | -27.9%

Bioassay records deposited in PubChem by National Center for Advancing Translational Sciences (NCATS).
